Source: PubChem BioAssay
TSHR ag: agonists of human thyroid stimulating hormone receptor | hit rate 0.48% among 73,000 | Potency, µM (top dose mostly 57.1 µM), without a hit: top-dose activation, most hits filed as activators | P16473 | HEK293-CNG-TSHR cells (CNG channel as cAMP sensor), membrane potential dye, cAMP; active = well fitted activation curve with a large enough effect in the main read-out, with a control signal flat, not every such curve was filed as active; inconclusive = small, poorly fitted or top-dose-only effect, or a change in a side signal; inactive = no such curve, though single readings can be large or run the other way; % of control where 0% means no effect;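 also: the control signal comes from parental cells without the receptor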
Target sequence (P16473 whole entry, looked up): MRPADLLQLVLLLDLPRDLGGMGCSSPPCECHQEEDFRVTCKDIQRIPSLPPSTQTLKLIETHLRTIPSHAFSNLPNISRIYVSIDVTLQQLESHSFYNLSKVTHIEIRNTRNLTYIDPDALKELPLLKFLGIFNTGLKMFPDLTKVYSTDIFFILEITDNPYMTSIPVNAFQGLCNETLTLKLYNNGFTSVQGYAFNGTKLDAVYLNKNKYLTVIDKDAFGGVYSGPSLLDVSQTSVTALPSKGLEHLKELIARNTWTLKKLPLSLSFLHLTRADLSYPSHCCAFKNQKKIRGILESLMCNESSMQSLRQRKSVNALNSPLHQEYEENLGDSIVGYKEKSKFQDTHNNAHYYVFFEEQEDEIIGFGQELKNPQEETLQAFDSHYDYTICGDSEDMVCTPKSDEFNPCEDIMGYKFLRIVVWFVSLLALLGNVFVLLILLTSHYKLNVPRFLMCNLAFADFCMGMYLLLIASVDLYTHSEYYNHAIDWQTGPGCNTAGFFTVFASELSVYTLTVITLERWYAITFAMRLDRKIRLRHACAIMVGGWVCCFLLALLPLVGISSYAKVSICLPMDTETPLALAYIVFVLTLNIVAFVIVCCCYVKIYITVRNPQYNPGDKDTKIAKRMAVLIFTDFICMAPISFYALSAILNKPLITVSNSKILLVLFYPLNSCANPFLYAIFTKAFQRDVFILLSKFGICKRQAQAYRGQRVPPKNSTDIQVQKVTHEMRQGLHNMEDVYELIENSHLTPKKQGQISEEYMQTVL
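HEK 293 cells stably expressing TSHR and a cAMP-gated CNG channel; parental CNG-only cells as counterscreen. Cells preloaded 60 min with membrane potential dye plus 100 uM RO 20-1724, then compound 30 min; fluorescence read at 590 nm.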
ERK AVP inh: inhibitors of vasopressin-stimulated ERK signaling pathway | AID 995 | HEK293-V1b, vasopressin-stimulated pERK AlphaScreen | Potency, µM (doses to about 57.5 µM), inactives show at the highest dose activity, negative = inhibition, usual class: inhibitors | hit rate 0.99% among 72,000; also: % is scaled to controls: 0 for no effect and ±100 for the full control effect; nearly all actives have a fitted effect of over 55% in size
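Phosphorylated ERK1/2 detected via AlphaScreen bead proximity in lysates of V1b-expressing HEK293 cells given 25 nM vasopressin for 5 min after 30 min compound exposure (37 °C). AC50 from Hill equation; basal DMSO 0%, vasopressin 100%.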
HEK293 cAMP ctrl: parental HEK293 cAMP activation (counter-screen); parental HEK293 CNG cAMP sensor, membrane potential fluorescence; Potency, µM (top dose mostly 57.1 µM), for inactives: at the highest dose activation, usual class: activators; hit rate 2.5% among 73,000; AID 938; also: % of control where 0% means no effect; nearly all actives have a fitted effect of over 55% in size
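Parental HEK 293 cells stably expressing a cAMP-gated CNG channel were loaded with membrane potential dye containing 100 uM RO 20-1724 for 60 min. Compound added for 30 min; depolarization read as fluorescence intensity at 590 nm.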
CRE-bla Fsk: modulators of forskolin-stimulated CRE signaling in CHO cells; CHO CRE-bla reporter (cAMP response element driving beta-lactamase), forskolin EC10, beta-lactamase ratio; Potency, µM (top dose mostly 38.2 µM), without a hit: top-dose activity change, negative = inhibition, usual class: activators; hit rate 2.5% among 71,000; AID 662; active = well fitted activation curve with a large enough effect in the signal ratio, with a control signal flat, not every such curve was filed as active; inconclusive = small, poorly fitted or top-dose-only effect, or effect the other way, or a change in a side signal; the % refers to the signal ratio; also: % of control where 0% means no effect
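Reporter-gene assay: CHO cells with beta-lactamase behind cAMP responsive elements, co-treated with compound and EC10 NKH 477 for 3 hours at 37 degrees Celsius. Activity came from the 460/530 nm CCF4 emission ratio.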
* marks the source's active call; other numbers are inactive results; u = inconclusive; x = no result given; ! = not confirmed by another sample; [ ] = dose if it differs, or a comment. The list is not random: actives were taken first. Their share in the collection is about 6%. Unless noted, calls follow the shape of the dose curve; as a rule, active = well fitted curve in the direction sought with a large enough effect; inconclusive = small, poorly fitted or top-dose-only effect, or another doubt; inactive = no such curve, though single readings can be large; an effect the other way counts as inactive or inconclusive. Potency is read from the fitted curve at half-maximal effect.

SMILES	TSHR ag	ERK AVP inh	HEK293 cAMP ctrl	CRE-bla Fsk
NC1=N[C@H](c2ccc(Cl)cc2)N(c2ccc(S(=O)(=O)Nc3ncccn3)cc2)C(N)=N1	0%[11.4 µM]	u	1%[11.4 µM]	0%[7.6 µM]
CC(C)Cn1c(SCC(=O)c2ccc(Cl)s2)nnc1-c1ccco1	u	-9%	20µM*	-5%
O=C(NCCN1CCCCC1)c1ccc(-n2c(=O)c(=O)[nH]c3ccccc32)cc1	-1%	x	-9%	x
O=C(CSc1nc2ccccc2c(=O)n1-c1ccc(Cl)cc1)c1ccco1	u	-3%	25µM*	-3%
COc1cccc(-c2cncnc2Nc2ccccc2)c1	x	u	27%	1%
COc1ccc2[nH]cc(CCNc3ccnc(-c4ccc(C(=O)N(C)C)cc4)n3)c2c1	7%	-21%	-5%	2.5µM*
COC(=O)C1(CC(C)C)C=C2C(=C(C)C(=O)C2C)CN1 (centres undefined)	0%	-1%	6%	-4%
COc1ccc(Oc2ncc3nc(CCc4ccccc4)c(=O)n(C[C@H]4CCCO4)c3n2)cc1	u	-3%	10µM*	u
CCC(c1nnnn1Cc1ccc2c(c1)OCO2)N1CCN(c2ccc(OC)cc2)CC1 (centres undefined)	u	-26%	u	1%
CCCCNC(=O)c1cc2c(=O)n3cccc(C)c3nc2n1C	-1%	x	-1%	u
Cc1cc(-n2c(C)cc(C(=O)CSc3nnnn3-c3ccccc3)c2C)no1	20µM*	-22%	24%	u
CN[C@]1(C)[C@@H]2CC[C@@H](C2)C1(C)C	4%	22%	-7%	2%
CCN(CC)S(=O)(=O)c1ccc(-c2nnco2)cc1	16%	6%	1%	-4%
COc1ccc(Cc2nnc(SCc3c(C)noc3C)n2C2CCCCC2)cc1OC	u	-21%	u	-2%
Cc1cccc(N2CCN(C(=O)c3cn(C)c(=O)c4c3c3ccccc3n4C)CC2)c1C	9%	20µM*	24%	u
Cc1ccc2c(c1)c1ncnc(N3CCOCC3)c1n2C	18%	-16%	16%	u
COC(=O)c1ccc2c(=O)n(C3CCCCC3)c(SCC#N)nc2c1	u	11%	20µM*	u
COc1ccc(CNc2ccnc(-c3ccccc3CN(C)C)n2)c(OC)c1	u	-8%	u	3%
COCC(=O)Nc1c(I)c(C(=O)NC[C@@H](O)CO)c(I)c(C(=O)N(C)C[C@@H](O)CO)c1I	-3%[25.6 µM]	7%[25.7 µM]	10%[25.6 µM]	-3%[17.1 µM]
COc1cc2c(cc1OC)-c1cc(NCc3ccccn3)nc(=O)n1CC2	7%	u	-16%	13µM*
CCOc1ccc(C2C(C#N)=C(N)Oc3n[nH]c(C)c32)cc1OC(=O)C1CC1 (centres undefined)	6%	-16%	4%	-15%
O=C(Nc1ccc(N2CCN(C(=O)c3ccccc3)CC2)cc1)c1cc2ccccc2o1	-34%	1µM*	-18%	u
O=C(NCc1cccs1)c1ccc(N2CCCCC2)nc1	1%	-4%	17%	u
Cc1cccc2cc3c(NC(=O)C(C)C)nn(C)c3nc12	-9%	2%	-14%	3.2µM*
CCOC(=O)N1CCN(c2ccc(C(=O)c3cccc(F)c3)cc2)CC1	u	15%	20µM*	-8%
SMILES	TSHR ag	ERK AVP inh	HEK293 cAMP ctrl	CRE-bla Fsk
COCCN(CCOC)Cc1c(O)ccc2c3c(c(=O)oc12)CCC3	-1%	-10%	5%	13µM*
CCOC(=O)c1ccc(NC(=O)Nc2ccc3c(c2)OCCO3)cc1	-29%	25µM*	-16%	-5%
CCOC(=O)c1c(C)[nH]c(C(=O)COC(=O)c2ccccc2NC(=O)c2ccco2)c1C	2%	12%	0%	2µM*
COc1cccc(N2CCN(C(=O)c3ccc4nc(N5CCCCC5)sc4c3)CC2)c1	25%	25µM*	26%	2%
CCN(CC)S(=O)(=O)c1cccc(-c2nnc(SCC(=O)NCCC3=CCCCC3)n2N)c1	15%	40µM*	13%	-6%
O=C(Nc1nc(-c2ccccc2)ns1)c1cccs1	11%	3%	2%	0%
C=C(C)[C@H]1CC[C@]2(C(=O)O)CC[C@]3(C)[C@@H](CC[C@H]4[C@@]5(C)CC[C@@H](O)C(C)(C)[C@@H]5CC[C@@]43C)[C@H]12	-18%[25.6 µM]	22%[25.7 µM]	-1%[25.6 µM]	2%[17.1 µM]
CCOn1c(=O)c(=O)n(OCc2ccccc2)c2ccccc21	3.2µM*	-23%	4%[11.4 µM]	u
CN1CCN(c2nc(-c3ccccc3C(F)(F)F)nc3ccccc23)CC1	24%	u	18%	u
COc1ccc(CCn2c(C)cc(C(=O)CSc3nnc(N)s3)c2C)cc1	u	20µM*	25µM*	6%
CC(C)c1cccc2nc3c(c([Si](C)(C)C)c12)Cn1c-3cccc1=O	u	35%	13µM*	13µM*
CC(C)=CCC/C(C)=C/CO/N=C1/[C@H]2O[C@@H]2[C@@H](O)[C@H]2[C@H]1CCn1c(=O)n(Cc3cc4c(cc3Cl)OCO4)c(=O)n12	-4%[11.4 µM]	10%[11.5 µM]	-1%[11.4 µM]	x
C1=C(c2ccccc2)CCN(c2nc3ccccc3n3cnnc23)C1	8%	-13%	13%	u
COCCOc1ccc(C(F)(F)F)cc1Nc1nc2ccccc2o1	13µM*	-7%	-13%	u
CCOC(=O)Cc1csc(SCn2nnc3ccccc3c2=O)n1	8%	14%	20%	u
Cc1cccc2cc(CN(Cc3ccco3)C(=O)NC3CCCCC3)c(=O)[nH]c12	u	-1%	u	-5%
COC(=O)c1cn(NC(=O)C2CCCCC2)c(=O)c2ccccc12	u	6%	13µM*	u
O=C(NC1CCCCC1)N(Cc1ccccc1)Cc1ccco1	u	-22%	16µM*	3%
CC(C)CCn1c(Sc2nc3ccccc3s2)nc2c1c(=O)[nH]c(=O)n2C	18%	-19%	26%	10µM*
Cc1cc2ccc(C)c(C)c2nc1SCC#N	u	27%	20µM*	17%
O=c1cc(-c2ccccc2)c2ccccc2[nH]1	10%	u	-2%	12%
COc1ccccc1CCn1c(=O)c(-c2cccc(Cl)c2)nc2cncnc21	u	-28%	u	u
Cc1ccccc1-c1nccc(NCCN2CCOCC2)n1	u	8%	u	-2%
N#Cc1nc(-c2ccco2)oc1N1CCN(C(c2ccccc2)c2ccccc2)CC1	4µM*	-8%	13%	14%
Cc1cc(NC(=O)c2cc(-c3cccs3)nc3ccccc23)no1	u	-15%	16µM*	u
SMILES	TSHR ag	ERK AVP inh	HEK293 cAMP ctrl	CRE-bla Fsk
Cc1cccc(NS(=O)(=O)c2ccc(Cl)c(C(=O)O)c2)c1	4%	x	-5%	x
Cc1csc(NC(=O)CCCSc2nc3ccccc3s2)n1	u	16µM*	u	u
CCN(Cc1ccccc1)Cc1cc(OC)cc(OC)c1	u	33%	5µM*	u
OC[C@H]1O[C@@H](n2cnc3c(NCc4ccccc4)ncnc32)[C@H](O)[C@@H]1O	x	1%	x	x
CCOC(=O)c1c(NC(=O)c2ccoc2C)sc2c1CCC2	u	-15%	u	u
O=c1cnc2cnc(Oc3ccccc3)nc2n1Cc1ccc(F)cc1	u	-9%	u	-5%
